± gives the standard deviation of the averaged measurements.
Each compound was assayed on AEK1 (Tb927.3.2440) (assay: percent reduction in TR-FRET probe signal relative to DMSO control; higher = stronger displacement of ATP-site probe (binding)). Conditions: 1 µM; incubation time 1 h.

Compound | percent reduction in TR-FRET probe signal
C[C@@H]1COCCN1c1cc(C2(S(C)(=N)=O)CC2)nc(-c2ccnc3[nH]ccc23)n1 (some centres not stated) | 8.44 ± 6%
Cc1cc(N2CCOCC2)cc2[nH]c(-c3c(NC[C@@H](O)c4cccc(Cl)c4)cc[nH]c3=O)nc12 | 21.7 ± 13%
CCCCCCCCCCCCCCCCCCOP(=O)([O-])OC1CC[N+](C)(C)CC1 [Perifosine (KRX-0401)] | -18.1 ± 6.6%
Nc1ccc(-c2ccc3ncc4ccc(=O)n(-c5cccc(C(F)(F)F)c5)c4c3c2)cn1 [Torin 2] | 1.07 ± 4.9%
COc1cc2ncnc(Nc3ccc(O)c(Br)c3)c2cc1OC | -7.2 ± 7.7%
NC(=O)c1ccc(N(C(N)=O)c2c(F)cccc2F)nc1-c1ccc(F)cc1F | -4.77 ± 9.4%
COc1cc(F)c(F)c(Nc2ccc(I)cc2F)c1NS(=O)(=O)C1(C[C@H](O)CO)CC1 [Refametinib (RDEA119, Bay 86-9766)] | -1.27 ± 14%
Cc1cc2c(F)c(Oc3ncnn4cc(OC[C@@H](C)O)c(C)c34)ccc2[nH]1 | 20.2 ± 15%
COc1cc2ncnc(Nc3ccc(F)c(Cl)c3)c2cc1OCCCN1CCOCC1 [Gefitinib (ZD1839)] | 5.46 ± 21%
CCCCOc1c(C(=O)c2c(F)cc(C)cc2F)cnc2[nH]ncc12 | 0.53 ± 8%
C[C@@H](Oc1cc(-n2cnc3ccc(CN4CCN(C)CC4)cc32)sc1C(N)=O)c1ccccc1C(F)(F)F | 2.7 ± 0.28%
COc1ccc(-c2nc(N3CCOCC3)c3sc(CN(C)c4ncc(C(=O)NO)cn4)cc3n2)cn1 | -2.41 ± 5.7%
